Assays:
Test in all cases: DAPPL (digital affinity profiling via proximity ligation, sequencing); 10 mM Tris-HCl pH 7.5, 50 mM NaCl, 1 mM DTT, 4% glycerol, room temperature, 30 min; GST-TFs on glutathione beads, 16-mer random dsDNA library, 0.1% formaldehyde crosslink after washing; high values mean tight binding
Details in all cases: protein: recombinant; tags: N-terminal GST; dsDNA, one strand shown
ERF = molecular target: T1, ERF (Homo sapiens, UniProt P50548 1-548)
T1 sequence: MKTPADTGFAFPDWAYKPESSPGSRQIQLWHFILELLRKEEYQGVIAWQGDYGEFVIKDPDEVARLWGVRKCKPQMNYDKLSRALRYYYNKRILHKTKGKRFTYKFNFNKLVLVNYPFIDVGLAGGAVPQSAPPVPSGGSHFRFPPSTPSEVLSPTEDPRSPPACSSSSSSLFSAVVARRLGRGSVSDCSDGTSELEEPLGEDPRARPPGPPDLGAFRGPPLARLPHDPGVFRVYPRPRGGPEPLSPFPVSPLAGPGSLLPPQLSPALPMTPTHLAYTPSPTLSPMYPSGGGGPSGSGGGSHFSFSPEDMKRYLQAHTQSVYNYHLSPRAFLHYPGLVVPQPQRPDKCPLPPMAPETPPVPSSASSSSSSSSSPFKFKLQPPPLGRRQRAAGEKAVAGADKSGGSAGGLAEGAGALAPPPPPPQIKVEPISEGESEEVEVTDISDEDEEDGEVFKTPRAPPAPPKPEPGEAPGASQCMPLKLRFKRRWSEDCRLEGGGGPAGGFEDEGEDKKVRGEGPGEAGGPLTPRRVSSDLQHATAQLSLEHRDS
How it was run: (§1)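 Pools were built from human transcription factors expressed in yeast as GST fusions, captured on glutathione beads and DNA-barcoded, along with a tag-only sample. Incubation with 200 nmole of a 16-mer random double-stranded DNA library lasted 30 min at room temperature in Tris/NaCl/DTT/glycerol buffer, and was followed by washing, 0.1% formaldehyde crosslinking, proximity ligation, PCR amplification and Illumina NextSeq500 sequencing. Binding signal is the quotient of each hexamer's read frequency for a factor and its frequency for the tag-only sample.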

ETV3L = molecular target: T2, ETV3L (Homo sapiens, UniProt Q6ZN32 1-361)
T2 sequence: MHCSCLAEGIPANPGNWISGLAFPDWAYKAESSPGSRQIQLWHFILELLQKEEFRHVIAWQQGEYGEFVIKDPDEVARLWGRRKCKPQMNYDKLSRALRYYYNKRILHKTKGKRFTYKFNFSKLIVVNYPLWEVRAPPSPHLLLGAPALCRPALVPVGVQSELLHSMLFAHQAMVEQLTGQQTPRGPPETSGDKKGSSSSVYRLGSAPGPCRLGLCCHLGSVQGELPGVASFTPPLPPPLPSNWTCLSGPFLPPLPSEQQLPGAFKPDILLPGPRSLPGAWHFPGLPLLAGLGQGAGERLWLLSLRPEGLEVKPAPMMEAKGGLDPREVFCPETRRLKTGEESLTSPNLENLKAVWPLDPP
How it was run: as §1

ETS2 = molecular target: T3, ETS2 (Homo sapiens, UniProt P15036 1-469)
T3 sequence: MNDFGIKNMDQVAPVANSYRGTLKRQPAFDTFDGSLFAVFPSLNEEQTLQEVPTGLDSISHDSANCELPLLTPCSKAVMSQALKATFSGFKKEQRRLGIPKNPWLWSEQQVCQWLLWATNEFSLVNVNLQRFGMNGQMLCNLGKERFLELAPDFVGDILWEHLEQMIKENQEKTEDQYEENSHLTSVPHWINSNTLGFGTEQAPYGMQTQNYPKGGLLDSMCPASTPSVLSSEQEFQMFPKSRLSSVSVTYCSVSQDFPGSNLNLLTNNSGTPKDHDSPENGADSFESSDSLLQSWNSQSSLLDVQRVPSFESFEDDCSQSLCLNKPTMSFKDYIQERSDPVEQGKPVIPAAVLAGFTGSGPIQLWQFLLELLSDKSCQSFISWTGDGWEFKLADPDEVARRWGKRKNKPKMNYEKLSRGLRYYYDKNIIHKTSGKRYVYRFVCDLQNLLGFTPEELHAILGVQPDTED
How it was run: as §1

SPDEF = molecular target: T4, SPDEF (Homo sapiens, UniProt O95238 1-335)
T4 sequence: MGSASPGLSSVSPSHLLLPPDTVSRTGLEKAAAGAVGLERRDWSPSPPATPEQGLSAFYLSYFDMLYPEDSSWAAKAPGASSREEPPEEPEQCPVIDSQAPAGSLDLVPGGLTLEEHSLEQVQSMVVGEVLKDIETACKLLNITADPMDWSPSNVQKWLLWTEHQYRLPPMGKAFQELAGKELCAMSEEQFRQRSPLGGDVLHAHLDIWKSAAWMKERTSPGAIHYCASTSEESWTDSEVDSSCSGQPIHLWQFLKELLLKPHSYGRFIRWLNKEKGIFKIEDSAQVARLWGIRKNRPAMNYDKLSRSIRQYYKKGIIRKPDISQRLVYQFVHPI
How it was run: as §1

ETV7 = molecular target: T5, ETV7 (Homo sapiens, UniProt Q9Y603 1-341)
T5 sequence: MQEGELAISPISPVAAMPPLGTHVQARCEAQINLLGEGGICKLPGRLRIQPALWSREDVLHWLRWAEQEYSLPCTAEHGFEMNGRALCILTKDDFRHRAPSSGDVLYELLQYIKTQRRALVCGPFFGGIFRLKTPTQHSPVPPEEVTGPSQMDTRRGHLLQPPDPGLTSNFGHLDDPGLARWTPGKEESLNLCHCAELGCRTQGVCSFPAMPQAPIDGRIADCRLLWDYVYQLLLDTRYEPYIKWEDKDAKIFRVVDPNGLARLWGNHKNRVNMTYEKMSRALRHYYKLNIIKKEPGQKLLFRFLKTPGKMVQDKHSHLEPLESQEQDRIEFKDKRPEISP
How it was run: as §1

ELF5 = molecular target: T6, ELF5 (Homo sapiens, UniProt Q9UKW6-2 1-255)
T6 sequence: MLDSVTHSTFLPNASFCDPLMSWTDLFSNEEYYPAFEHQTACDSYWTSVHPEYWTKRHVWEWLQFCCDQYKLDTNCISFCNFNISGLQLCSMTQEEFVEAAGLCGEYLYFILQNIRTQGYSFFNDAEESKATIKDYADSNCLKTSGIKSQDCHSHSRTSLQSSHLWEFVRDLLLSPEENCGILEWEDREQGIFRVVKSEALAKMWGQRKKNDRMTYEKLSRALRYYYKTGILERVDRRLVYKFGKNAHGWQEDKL
How it was run: as §1

ETV3 = molecular target: T7, ETV3 (Homo sapiens, UniProt P41162-2 1-143)
T7 sequence: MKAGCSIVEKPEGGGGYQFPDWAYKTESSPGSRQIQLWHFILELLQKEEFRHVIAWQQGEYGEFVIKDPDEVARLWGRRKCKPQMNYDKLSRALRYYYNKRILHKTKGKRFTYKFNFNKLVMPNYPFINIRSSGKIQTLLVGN
How it was run: as §1

ETV6 = ETV6 (Homo sapiens, UniProt P41212 1-452)
How it was run: as §1

Sequence of ETV6 (P41212 whole entry): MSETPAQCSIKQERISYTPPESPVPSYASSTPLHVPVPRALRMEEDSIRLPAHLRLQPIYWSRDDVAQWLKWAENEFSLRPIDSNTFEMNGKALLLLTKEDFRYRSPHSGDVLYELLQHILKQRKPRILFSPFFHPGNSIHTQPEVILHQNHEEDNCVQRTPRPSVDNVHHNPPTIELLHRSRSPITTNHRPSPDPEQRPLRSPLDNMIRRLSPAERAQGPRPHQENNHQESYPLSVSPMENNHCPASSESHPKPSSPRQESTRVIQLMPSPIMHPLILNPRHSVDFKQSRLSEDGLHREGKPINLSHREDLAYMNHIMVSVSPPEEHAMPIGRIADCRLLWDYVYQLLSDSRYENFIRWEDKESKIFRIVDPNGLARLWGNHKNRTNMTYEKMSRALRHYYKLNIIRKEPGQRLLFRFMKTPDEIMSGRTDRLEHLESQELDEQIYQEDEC

Sequence	binding signal (ERF)	binding signal (ETV3L)	binding signal (ETS2)	binding signal (SPDEF)	binding signal (ETV7)	binding signal (ELF5)	binding signal (ETV3)	binding signal (ETV6)
TTTTTG	1.35 fold enrichment (6-mer frequency, TF over GST control)	1.38 fold enrichment (6-mer frequency, TF over GST control)	1.27 fold enrichment (6-mer frequency, TF over GST control)	1.28 fold enrichment (6-mer frequency, TF over GST control)	1.25 fold enrichment (6-mer frequency, TF over GST control)	1.27 fold enrichment (6-mer frequency, TF over GST control)	1.29 fold enrichment (6-mer frequency, TF over GST control)	1.23 fold enrichment (6-mer frequency, TF over GST control)
ACTAAT	1.27 fold enrichment (6-mer frequency, TF over GST control)	1.24 fold enrichment (6-mer frequency, TF over GST control)	1.28 fold enrichment (6-mer frequency, TF over GST control)	1.21 fold enrichment (6-mer frequency, TF over GST control)	1.45 fold enrichment (6-mer frequency, TF over GST control)	1.27 fold enrichment (6-mer frequency, TF over GST control)	1.12 fold enrichment (6-mer frequency, TF over GST control)	1.31 fold enrichment (6-mer frequency, TF over GST control)
ATCGCC	1.27 fold enrichment (6-mer frequency, TF over GST control)	1.32 fold enrichment (6-mer frequency, TF over GST control)	1.3 fold enrichment (6-mer frequency, TF over GST control)	1.12 fold enrichment (6-mer frequency, TF over GST control)	1.03 fold enrichment (6-mer frequency, TF over GST control)	1.25 fold enrichment (6-mer frequency, TF over GST control)	1.14 fold enrichment (6-mer frequency, TF over GST control)	1.28 fold enrichment (6-mer frequency, TF over GST control)
AATATG	1.07 fold enrichment (6-mer frequency, TF over GST control)	1.15 fold enrichment (6-mer frequency, TF over GST control)	1.15 fold enrichment (6-mer frequency, TF over GST control)	1.08 fold enrichment (6-mer frequency, TF over GST control)	1.21 fold enrichment (6-mer frequency, TF over GST control)	1.1 fold enrichment (6-mer frequency, TF over GST control)	1.14 fold enrichment (6-mer frequency, TF over GST control)	1.14 fold enrichment (6-mer frequency, TF over GST control)
AAGAAA	1.24 fold enrichment (6-mer frequency, TF over GST control)	1.26 fold enrichment (6-mer frequency, TF over GST control)	1.24 fold enrichment (6-mer frequency, TF over GST control)	1.09 fold enrichment (6-mer frequency, TF over GST control)	1.26 fold enrichment (6-mer frequency, TF over GST control)	1.2 fold enrichment (6-mer frequency, TF over GST control)	1.16 fold enrichment (6-mer frequency, TF over GST control)	1.22 fold enrichment (6-mer frequency, TF over GST control)
AATTCC	1.65 fold enrichment (6-mer frequency, TF over GST control)	1.87 fold enrichment (6-mer frequency, TF over GST control)	1.86 fold enrichment (6-mer frequency, TF over GST control)	1.98 fold enrichment (6-mer frequency, TF over GST control)	1.7 fold enrichment (6-mer frequency, TF over GST control)	2.39 fold enrichment (6-mer frequency, TF over GST control)	2.09 fold enrichment (6-mer frequency, TF over GST control)	1.97 fold enrichment (6-mer frequency, TF over GST control)
AAAATA	1.27 fold enrichment (6-mer frequency, TF over GST control)	1.14 fold enrichment (6-mer frequency, TF over GST control)	1.24 fold enrichment (6-mer frequency, TF over GST control)	1.06 fold enrichment (6-mer frequency, TF over GST control)	1.22 fold enrichment (6-mer frequency, TF over GST control)	1.2 fold enrichment (6-mer frequency, TF over GST control)	1.13 fold enrichment (6-mer frequency, TF over GST control)	1.25 fold enrichment (6-mer frequency, TF over GST control)

From paper PMC7862700, “An all-to-all approach to the identification of sequence-specific readers for epigenetic DNA modifications on cytosine”
